This note sets out measurements from paper PMC7862700, “An all-to-all approach to the identification of sequence-specific readers for epigenetic DNA modifications on cytosine”.

Assay in all cases: DAPPL (digital affinity profiling via proximity ligation, sequencing); 10 mM Tris-HCl pH 7.5, 50 mM NaCl, 1 mM DTT, 4% glycerol, room temperature, 30 min; GST-TFs on glutathione beads, 16-mer random dsDNA library, 0.1% formaldehyde crosslink after washing; high values mean tight binding
The target of one test is T1, FLI1 (Homo sapiens, UniProt Q01543 1-452).
T1 sequence: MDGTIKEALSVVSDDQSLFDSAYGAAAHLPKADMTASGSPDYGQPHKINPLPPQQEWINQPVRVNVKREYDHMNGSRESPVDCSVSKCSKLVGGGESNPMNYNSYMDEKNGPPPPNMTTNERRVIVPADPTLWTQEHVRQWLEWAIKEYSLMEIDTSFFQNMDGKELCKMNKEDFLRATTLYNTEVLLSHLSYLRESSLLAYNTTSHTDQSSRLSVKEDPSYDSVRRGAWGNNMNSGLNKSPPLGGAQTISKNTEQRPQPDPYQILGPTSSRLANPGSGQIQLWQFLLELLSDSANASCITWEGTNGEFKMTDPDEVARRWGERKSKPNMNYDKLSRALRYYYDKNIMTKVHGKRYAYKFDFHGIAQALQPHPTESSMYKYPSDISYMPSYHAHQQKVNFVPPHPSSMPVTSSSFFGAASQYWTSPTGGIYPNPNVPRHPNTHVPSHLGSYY
As to conditions: protein: recombinant; tags: N-terminal GST; dsDNA, one strand shown. In a few lines:
(§1)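 Binding signal is each hexamer's read frequency for a factor divided by its frequency in the tag-only sample. The factors were GST-fused human transcription factors from yeast, captured on glutathione beads, DNA-barcoded and pooled with that sample. Pools were incubated with 200 nmole of a random double-stranded 16-mer DNA library in Tris/NaCl/DTT/glycerol buffer at room temperature for 30 min, then washed, crosslinked with 0.1% formaldehyde, proximity-ligated with BsaI/T4 ligase (1 h, 37 °C), PCR-amplified and sequenced on an Illumina NextSeq500.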

For another test, the target named is T2, ELK1 (Homo sapiens, UniProt P19419 1-428).
T2 sequence: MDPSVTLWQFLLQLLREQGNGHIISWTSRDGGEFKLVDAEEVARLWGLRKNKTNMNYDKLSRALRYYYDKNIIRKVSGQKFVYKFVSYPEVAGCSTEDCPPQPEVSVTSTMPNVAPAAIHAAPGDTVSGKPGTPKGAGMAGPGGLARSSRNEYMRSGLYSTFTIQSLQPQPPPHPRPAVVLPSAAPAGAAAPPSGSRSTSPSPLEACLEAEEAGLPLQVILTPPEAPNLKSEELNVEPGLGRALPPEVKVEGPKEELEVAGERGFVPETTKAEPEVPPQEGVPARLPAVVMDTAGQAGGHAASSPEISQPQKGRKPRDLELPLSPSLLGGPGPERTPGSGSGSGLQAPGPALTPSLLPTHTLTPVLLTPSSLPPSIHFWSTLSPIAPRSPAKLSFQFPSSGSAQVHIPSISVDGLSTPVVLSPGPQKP
As to conditions: protein: recombinant; tags: N-terminal GST; dsDNA, one strand shown. In a few lines:
as §1

Another test addresses T3, GABPA (Homo sapiens, UniProt Q06546 1-454).
T3 sequence: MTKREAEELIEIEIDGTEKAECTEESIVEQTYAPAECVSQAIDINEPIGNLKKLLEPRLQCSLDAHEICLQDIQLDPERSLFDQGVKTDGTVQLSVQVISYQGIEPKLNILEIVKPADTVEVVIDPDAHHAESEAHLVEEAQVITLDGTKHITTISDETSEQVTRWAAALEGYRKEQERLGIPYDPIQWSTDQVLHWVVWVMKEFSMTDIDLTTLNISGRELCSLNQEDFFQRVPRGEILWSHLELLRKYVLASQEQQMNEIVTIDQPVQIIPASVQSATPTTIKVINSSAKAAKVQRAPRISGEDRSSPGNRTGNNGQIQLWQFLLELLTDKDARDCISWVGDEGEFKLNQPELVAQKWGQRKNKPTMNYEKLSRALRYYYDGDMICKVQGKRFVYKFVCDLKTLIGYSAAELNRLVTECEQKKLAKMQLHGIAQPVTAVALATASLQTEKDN
As to conditions: protein: recombinant; tags: N-terminal GST; dsDNA, one strand shown. In a few lines:
as §1

The target in the next test is T4, ERG (Homo sapiens, UniProt P11308 1-479).
T4 sequence: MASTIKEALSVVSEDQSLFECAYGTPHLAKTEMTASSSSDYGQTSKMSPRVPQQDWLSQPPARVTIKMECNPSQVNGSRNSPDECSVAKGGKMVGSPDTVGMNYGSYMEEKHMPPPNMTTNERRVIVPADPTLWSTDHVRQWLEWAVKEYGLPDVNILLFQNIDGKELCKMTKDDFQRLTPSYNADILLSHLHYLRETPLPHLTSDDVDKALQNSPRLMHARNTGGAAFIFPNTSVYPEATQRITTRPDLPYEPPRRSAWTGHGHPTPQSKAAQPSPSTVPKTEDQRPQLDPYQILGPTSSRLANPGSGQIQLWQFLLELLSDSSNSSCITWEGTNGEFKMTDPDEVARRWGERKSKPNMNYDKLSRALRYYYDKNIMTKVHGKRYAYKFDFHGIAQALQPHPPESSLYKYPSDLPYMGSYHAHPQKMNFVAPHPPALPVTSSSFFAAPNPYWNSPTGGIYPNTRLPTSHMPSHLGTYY
The conditions noted are these: protein: recombinant; tags: N-terminal GST; dsDNA, one strand shown. The gist of the method:
as §1

Another test deals with ELF1 (Homo sapiens, UniProt P32519 1-619). The conditions noted are these: protein: recombinant; tags: N-terminal GST; dsDNA, one strand shown. The gist of the method: as §1
The target of another test is T5, EHF (Homo sapiens, UniProt Q9NZC4 1-300).
T5 sequence: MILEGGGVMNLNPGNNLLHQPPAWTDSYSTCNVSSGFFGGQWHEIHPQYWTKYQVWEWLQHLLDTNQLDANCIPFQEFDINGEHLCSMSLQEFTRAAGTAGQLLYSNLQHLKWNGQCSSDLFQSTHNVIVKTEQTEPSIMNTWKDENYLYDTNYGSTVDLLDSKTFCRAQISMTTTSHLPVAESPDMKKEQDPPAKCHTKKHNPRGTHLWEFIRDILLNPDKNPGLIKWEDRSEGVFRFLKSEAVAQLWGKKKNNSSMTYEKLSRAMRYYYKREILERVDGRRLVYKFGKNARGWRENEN
The conditions noted are these: protein: recombinant; tags: N-terminal GST; dsDNA, one strand shown. The gist of the method:
as §1

A further test deals with SPI1 (Homo sapiens, UniProt P17947 1-270). The conditions noted are these: protein: recombinant; tags: N-terminal GST; dsDNA, one strand shown. In a few lines: as §1
Another test deals with SPIB (Homo sapiens, UniProt Q01892 1-262). The conditions noted are these: protein: recombinant; tags: N-terminal GST; dsDNA, one strand shown. In a few lines:
as §1

The target of the next test is T6, ELK3 (Homo sapiens, UniProt P41970 1-407).
T6 sequence: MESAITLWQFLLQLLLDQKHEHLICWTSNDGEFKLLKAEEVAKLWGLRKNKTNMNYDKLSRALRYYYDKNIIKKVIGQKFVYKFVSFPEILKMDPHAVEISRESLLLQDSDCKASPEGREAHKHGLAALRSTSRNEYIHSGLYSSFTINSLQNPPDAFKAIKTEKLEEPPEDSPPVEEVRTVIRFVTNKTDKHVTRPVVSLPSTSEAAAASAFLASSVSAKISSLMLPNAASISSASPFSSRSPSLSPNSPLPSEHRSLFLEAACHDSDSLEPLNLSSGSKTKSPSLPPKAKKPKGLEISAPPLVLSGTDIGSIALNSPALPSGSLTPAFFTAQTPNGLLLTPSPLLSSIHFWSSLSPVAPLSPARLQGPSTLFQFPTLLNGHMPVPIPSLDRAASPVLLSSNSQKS
As to conditions: protein: recombinant; tags: N-terminal GST; dsDNA, one strand shown. In a few lines:
as §1

A further test deals with T7, FEV (Homo sapiens, UniProt Q99581 1-238).
T7 sequence: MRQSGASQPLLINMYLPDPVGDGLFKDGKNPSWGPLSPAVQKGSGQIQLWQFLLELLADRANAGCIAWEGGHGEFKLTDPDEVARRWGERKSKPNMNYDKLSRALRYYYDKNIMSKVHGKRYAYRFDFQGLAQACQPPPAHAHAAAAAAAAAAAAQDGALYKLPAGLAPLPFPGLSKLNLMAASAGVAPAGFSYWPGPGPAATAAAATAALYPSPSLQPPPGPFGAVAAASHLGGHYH
The conditions noted are these: protein: recombinant; tags: N-terminal GST; dsDNA, one strand shown. The gist of the method: as §1

For another test, the target named is ETV5 (Homo sapiens, UniProt P41161 1-510). As to conditions: protein: recombinant; tags: N-terminal GST; dsDNA, one strand shown. The gist of the method:
as §1

For a further test, the target named is HSF1 (Homo sapiens, UniProt Q00613 1-529). As to conditions: protein: recombinant; tags: N-terminal GST; chain copies: 3; dsDNA, one strand shown. The gist of the method: as §1
Another test has as its target T8, SPIC (Homo sapiens, UniProt Q8N5J4 1-248).
T8 sequence: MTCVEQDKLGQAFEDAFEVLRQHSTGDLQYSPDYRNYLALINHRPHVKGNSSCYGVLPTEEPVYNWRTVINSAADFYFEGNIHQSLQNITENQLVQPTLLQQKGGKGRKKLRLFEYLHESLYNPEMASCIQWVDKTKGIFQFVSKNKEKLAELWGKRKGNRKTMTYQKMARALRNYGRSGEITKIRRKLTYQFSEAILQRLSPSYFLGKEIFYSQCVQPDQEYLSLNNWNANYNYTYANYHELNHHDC
As to conditions: protein: recombinant; tags: N-terminal GST; dsDNA, one strand shown. The gist of the method: as §1

A further test addresses ELF4 (Homo sapiens, UniProt Q99607 1-663). The conditions noted are these: protein: recombinant; tags: N-terminal GST; dsDNA, one strand shown. The gist of the method:
as §1

Another test deals with T9, ELK4 (Homo sapiens, UniProt P28324-2 1-405).
T9 sequence: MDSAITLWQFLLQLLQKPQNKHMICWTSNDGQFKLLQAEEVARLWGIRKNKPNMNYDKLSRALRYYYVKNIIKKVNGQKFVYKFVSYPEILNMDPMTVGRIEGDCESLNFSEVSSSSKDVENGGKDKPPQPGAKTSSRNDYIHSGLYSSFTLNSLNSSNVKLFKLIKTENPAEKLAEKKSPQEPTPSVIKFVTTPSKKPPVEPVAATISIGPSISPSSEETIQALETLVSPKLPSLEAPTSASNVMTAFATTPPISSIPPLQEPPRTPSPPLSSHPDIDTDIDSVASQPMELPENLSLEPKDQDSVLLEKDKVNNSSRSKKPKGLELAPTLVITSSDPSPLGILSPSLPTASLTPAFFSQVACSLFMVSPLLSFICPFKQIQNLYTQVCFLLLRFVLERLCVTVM
As to conditions: protein: recombinant; tags: N-terminal GST; dsDNA, one strand shown. In a few lines:
as §1

Another test concerns the target T10, ETV2 (Homo sapiens, UniProt O00321 1-342).
T10 sequence: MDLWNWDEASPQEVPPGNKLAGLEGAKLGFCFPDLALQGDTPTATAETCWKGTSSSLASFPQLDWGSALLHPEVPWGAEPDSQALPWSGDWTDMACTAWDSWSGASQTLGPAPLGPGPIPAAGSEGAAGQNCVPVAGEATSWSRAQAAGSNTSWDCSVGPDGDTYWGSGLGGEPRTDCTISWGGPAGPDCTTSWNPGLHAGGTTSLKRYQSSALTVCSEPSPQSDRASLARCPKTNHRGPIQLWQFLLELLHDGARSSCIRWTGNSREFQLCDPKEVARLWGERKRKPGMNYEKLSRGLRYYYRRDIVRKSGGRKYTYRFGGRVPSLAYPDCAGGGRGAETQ
The conditions noted are these: protein: recombinant; tags: N-terminal GST; dsDNA, one strand shown. The gist of the method: as §1

The target in another test is T11, ELF3 (Homo sapiens, UniProt P78545 1-371).
T11 sequence: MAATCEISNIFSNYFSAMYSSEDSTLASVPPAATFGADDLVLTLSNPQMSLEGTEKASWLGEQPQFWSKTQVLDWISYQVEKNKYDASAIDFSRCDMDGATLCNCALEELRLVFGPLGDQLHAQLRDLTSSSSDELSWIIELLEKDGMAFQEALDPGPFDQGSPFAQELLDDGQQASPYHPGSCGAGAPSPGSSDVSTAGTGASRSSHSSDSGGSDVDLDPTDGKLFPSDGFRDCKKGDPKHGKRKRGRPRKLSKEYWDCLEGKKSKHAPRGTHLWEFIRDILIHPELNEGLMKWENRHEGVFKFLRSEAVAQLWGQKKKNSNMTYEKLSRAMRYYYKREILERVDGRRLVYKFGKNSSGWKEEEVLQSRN
As to conditions: protein: recombinant; tags: N-terminal GST; dsDNA, one strand shown. In a few lines: as §1

The target in another test is CRX (Homo sapiens, UniProt O43186 1-299). As to conditions: protein: recombinant; tags: N-terminal GST; dsDNA, one strand shown. The gist of the method: as §1
The next test deals with ETV1 (Homo sapiens, UniProt P50549 1-477). The conditions noted are these: protein: recombinant; tags: N-terminal GST; dsDNA, one strand shown. The gist of the method: as §1
ETV1, sequence (P50549 whole entry): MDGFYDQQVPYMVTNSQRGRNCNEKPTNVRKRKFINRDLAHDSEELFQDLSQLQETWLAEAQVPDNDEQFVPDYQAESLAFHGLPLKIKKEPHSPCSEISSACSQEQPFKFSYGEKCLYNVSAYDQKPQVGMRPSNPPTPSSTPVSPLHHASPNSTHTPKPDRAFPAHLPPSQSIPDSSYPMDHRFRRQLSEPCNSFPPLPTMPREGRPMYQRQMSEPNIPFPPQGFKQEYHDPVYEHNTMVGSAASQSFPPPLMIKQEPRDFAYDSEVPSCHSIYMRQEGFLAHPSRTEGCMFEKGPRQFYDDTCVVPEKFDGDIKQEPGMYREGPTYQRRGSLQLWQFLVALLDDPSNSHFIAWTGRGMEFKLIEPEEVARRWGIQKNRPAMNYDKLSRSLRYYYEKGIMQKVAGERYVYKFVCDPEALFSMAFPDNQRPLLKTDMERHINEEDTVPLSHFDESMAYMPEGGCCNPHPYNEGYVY

SPIB, sequence (Q01892 whole entry): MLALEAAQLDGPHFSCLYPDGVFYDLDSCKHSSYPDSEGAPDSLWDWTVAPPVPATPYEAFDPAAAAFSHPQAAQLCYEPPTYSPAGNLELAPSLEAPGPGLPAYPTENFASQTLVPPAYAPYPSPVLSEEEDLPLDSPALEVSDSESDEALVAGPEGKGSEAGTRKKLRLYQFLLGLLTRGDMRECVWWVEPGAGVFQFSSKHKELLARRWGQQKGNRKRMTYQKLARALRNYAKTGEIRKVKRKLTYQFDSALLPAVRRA
ELF1, sequence (P32519 whole entry): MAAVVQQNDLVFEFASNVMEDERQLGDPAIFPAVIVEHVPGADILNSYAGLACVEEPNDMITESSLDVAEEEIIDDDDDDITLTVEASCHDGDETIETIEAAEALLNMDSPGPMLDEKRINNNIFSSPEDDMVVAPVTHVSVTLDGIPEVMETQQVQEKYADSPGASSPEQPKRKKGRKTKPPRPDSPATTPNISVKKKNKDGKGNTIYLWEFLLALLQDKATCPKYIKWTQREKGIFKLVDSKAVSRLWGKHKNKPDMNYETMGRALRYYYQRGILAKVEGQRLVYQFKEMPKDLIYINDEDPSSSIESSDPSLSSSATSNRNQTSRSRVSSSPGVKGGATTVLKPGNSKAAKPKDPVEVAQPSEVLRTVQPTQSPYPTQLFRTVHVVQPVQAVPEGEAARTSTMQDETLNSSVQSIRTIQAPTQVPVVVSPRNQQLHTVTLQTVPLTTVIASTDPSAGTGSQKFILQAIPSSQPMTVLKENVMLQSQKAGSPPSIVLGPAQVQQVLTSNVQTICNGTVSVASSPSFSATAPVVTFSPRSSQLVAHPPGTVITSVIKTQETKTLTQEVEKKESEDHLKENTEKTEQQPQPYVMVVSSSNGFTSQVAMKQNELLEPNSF
ETV5, sequence (P41161 whole entry): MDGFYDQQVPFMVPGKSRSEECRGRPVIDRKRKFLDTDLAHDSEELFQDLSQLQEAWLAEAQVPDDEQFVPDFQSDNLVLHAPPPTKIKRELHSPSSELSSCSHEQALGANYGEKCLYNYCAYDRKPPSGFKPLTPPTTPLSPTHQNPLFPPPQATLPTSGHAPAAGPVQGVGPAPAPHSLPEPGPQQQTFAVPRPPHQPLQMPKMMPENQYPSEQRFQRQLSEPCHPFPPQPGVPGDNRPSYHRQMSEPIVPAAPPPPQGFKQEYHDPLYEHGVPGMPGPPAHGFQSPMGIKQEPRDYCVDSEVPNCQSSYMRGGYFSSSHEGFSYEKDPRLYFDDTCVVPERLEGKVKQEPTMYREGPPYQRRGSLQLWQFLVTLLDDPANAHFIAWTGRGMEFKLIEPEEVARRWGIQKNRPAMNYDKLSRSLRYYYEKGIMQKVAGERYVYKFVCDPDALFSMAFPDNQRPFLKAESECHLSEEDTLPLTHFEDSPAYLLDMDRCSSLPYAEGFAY
CRX, sequence (O43186 whole entry): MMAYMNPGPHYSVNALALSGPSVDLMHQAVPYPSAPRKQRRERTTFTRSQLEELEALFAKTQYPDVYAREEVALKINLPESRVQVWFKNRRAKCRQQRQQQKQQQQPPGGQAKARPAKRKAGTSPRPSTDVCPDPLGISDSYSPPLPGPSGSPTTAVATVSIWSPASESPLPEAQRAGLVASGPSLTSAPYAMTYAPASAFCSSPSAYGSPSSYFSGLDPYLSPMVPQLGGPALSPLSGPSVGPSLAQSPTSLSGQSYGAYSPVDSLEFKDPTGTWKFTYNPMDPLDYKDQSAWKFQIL
ELF4, sequence (Q99607 whole entry): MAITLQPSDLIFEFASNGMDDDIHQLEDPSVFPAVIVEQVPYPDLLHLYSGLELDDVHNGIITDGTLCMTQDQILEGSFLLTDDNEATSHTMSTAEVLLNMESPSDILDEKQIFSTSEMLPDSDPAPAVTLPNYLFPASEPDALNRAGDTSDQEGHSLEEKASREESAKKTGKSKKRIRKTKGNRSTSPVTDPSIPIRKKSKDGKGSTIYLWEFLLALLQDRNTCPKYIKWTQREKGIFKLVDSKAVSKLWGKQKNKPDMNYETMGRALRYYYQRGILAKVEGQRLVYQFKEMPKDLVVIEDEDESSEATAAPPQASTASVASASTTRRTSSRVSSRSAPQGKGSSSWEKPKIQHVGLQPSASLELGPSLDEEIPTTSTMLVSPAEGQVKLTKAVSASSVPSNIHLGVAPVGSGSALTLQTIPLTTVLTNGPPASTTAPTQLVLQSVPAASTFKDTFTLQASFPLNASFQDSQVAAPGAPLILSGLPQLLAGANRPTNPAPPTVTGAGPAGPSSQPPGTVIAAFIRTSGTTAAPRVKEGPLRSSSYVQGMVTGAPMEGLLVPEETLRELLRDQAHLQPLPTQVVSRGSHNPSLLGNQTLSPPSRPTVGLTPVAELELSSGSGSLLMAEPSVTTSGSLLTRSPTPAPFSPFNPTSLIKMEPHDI
HSF1, sequence (Q00613 whole entry): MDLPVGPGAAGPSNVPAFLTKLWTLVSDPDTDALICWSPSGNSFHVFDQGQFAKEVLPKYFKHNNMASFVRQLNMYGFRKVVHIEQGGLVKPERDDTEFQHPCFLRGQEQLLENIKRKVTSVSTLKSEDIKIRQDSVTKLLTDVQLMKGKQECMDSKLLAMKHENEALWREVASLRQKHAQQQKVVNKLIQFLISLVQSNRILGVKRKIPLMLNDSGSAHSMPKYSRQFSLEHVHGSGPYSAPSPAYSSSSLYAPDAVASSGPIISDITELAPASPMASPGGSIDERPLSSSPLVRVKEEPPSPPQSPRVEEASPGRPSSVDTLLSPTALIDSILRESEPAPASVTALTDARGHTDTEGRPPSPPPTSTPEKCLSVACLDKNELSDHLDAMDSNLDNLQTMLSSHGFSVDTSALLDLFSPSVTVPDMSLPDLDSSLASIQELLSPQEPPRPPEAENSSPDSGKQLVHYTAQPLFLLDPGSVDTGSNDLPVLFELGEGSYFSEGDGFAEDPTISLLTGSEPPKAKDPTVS

Turning to CCCGGA, the binding signal in the test with FLI1 was 2.74 fold enrichment (6-mer frequency, TF over GST control); with ELK1, 2.61 fold enrichment (6-mer frequency, TF over GST control); with GABPA it was 2.61 fold enrichment (6-mer frequency, TF over GST control); in the test with ERG, 2.99 fold enrichment (6-mer frequency, TF over GST control); in the test with ELF1, 2.87 fold enrichment (6-mer frequency, TF over GST control); with EHF it was 2.95 fold enrichment (6-mer frequency, TF over GST control). Further, the binding signal in the test with SPI1 was 2.47 fold enrichment (6-mer frequency, TF over GST control); in the test with SPIB, 3.06 fold enrichment (6-mer frequency, TF over GST control); with ELK3, 2.85 fold enrichment (6-mer frequency, TF over GST control); in the test with FEV it was 2.77 fold enrichment (6-mer frequency, TF over GST control); with ETV5, 3.14 fold enrichment (6-mer frequency, TF over GST control); in the test with HSF1, 1.14 fold enrichment (6-mer frequency, TF over GST control). For the same sequence, the binding signal in the test with SPIC was 2.52 fold enrichment (6-mer frequency, TF over GST control); with ELF4, 2.6 fold enrichment (6-mer frequency, TF over GST control); with ELK4, 2.16 fold enrichment (6-mer frequency, TF over GST control); with ETV2, 2.55 fold enrichment (6-mer frequency, TF over GST control); with ELF3, 2.88 fold enrichment (6-mer frequency, TF over GST control); in the test with CRX, 1.03 fold enrichment (6-mer frequency, TF over GST control). Moreover, in the test with ETV1, the binding signal was 2.98 fold enrichment (6-mer frequency, TF over GST control).
